# In ChEMBL document CHEMBL3988442, “University of Dundee, Small-Polar-MMV Screening Library” (2021):
# Hit rate of the full screen: of about 48,000 compounds, about 13,000 (27%) showed an effect of 50% or more. The list shows a part of the results.
# Tested on: Wolbachia pipientis
# Test: Anti-Wolbachia Cell-Based Screen
# Type: functional
# Design: scale not given: in the data most compounds retested in dose-response had high values
# Conditions: 5 µM
row,SMILES,Percent Effect [%]
1,CSc1ccc(C)c(C(=O)N2CCCC(n3cncn3)C2)c1 (configuration not stated),94.98
2,Cn1c(CC2CCS(=O)(=O)C2)nnc1SCCOc1cccc(Cl)c1 (configuration not stated),-0.5002
3,CN(Cc1cc2n(n1)CCCN(C(=O)N1CCCC1)C2)Cc1nccs1,94.61
4,CNc1cncc(C2CCCN2Cc2cccc(C)n2)n1 (configuration not stated),107
5,O=C(NCc1ccccn1)NC1CCCN(c2ncccn2)C1 (configuration not stated),20.37
6,COCCO[C@H]1CCN(c2cc(OC)ncn2)[C@H]1Cc1cnn(C)c1,-1.257
7,CN(Cc1ccc(Cl)cc1)S(=O)(=O)N(C)Cc1cnn(C)c1,-1.179
8,O=S(=O)(NCCn1ccc(-c2ccccn2)n1)C1CC1,-6.765
9,Cc1nc2c(c(=O)[nH]1)CCN(C(=O)c1cccc3nccnc13)C2,104.9
10,COc1ncccc1CNC(=O)c1csc(Br)c1,-3.895
11,CCc1c(C)sc2ncnc(N3CC[C@@H](N4CCOCC4)[C@H](O)C3)c12,-13.58
12,COc1cc(C)c(C)cc1S(=O)(=O)NCC(O)c1cccn1C (configuration not stated),-4.325
13,CSc1nc(C2CC2)nc(C)c1C(=O)NCc1cc(C)on1,-0.6929
14,C/C(=C\c1ccccc1)CN1CCCC(c2nnc3n2CCNCC3)C1.Cl (configuration not stated),87.16
15,CCN1CCN(c2ccc(F)cc2C(C)NCc2cscn2)CC1 (configuration not stated),16.44
16,COc1ccc(C)cc1C(C)NC(=O)NCCCn1cncn1 (configuration not stated),6.959
17,CC(C)c1ncc(-c2cc(C3CCC3)nc(N)c2C#N)cn1,96.4
18,COc1ccc(C2CCN(S(=O)(=O)CCCC#N)CC2)cc1,-10.18
19,CCc1nnc(CN2CCOC(Cn3cc(C)cn3)C2)o1 (configuration not stated),101
20,CCOc1ccc(Cl)c(C(=O)N2CCCSCC2)n1,87.04
21,CCn1cnnc1C1CCN(C(=O)COc2ccccc2OC)CC1,7.042
22,CS(=O)(=O)c1ccc(NC(=O)NCc2ccc(F)cc2)cn1,9.509

row,SMILES,Percent Effect [%]
1,CN(C(=O)CCc1ccncc1)C1CCCN(CCc2ccccc2)C1 (configuration not stated),-4.229
2,COCC(=O)N1CCc2[nH]nc(-c3ccc4c(c3)OCO4)c2C1,-8.415
3,C[C@@H]1CN(C(=O)c2ccc(=O)[nH]c2)CC[C@@]1(O)C1CCOCC1,-4.844
4,CC(C)(C)c1csc(CNC(=O)C2NCCc3[nH]cnc32)n1 (configuration not stated),-12.08
5,O=c1[nH]c(NCc2cccc(-c3ccccc3)c2)nc2c1CCNC2,-0.2023
6,CCn1ccnc1CN1CCC(Oc2cccc(F)c2)(C(=O)O)CC1,-6.452
7,Cc1cnccc1-c1cnn(CCNC(=O)c2cccnc2)c1C1CC1.Cl,156.9
8,Cc1nnc(NCc2ccc(SC(F)F)cc2)o1,-21.33
9,CCc1cccc(OC2CN(C(=O)[C@@H](N)[C@@H](C)O)C2)c1,-4.168
10,CCCN1CCC(Cc2noc(-c3cc4cccnc4nc3C)n2)CC1,109.3
11,Cn1c2ccc(F)cc2c2ncn(CCN3CCOCC3)c(=O)c21,129.5
12,Cc1cc(CN(C)C(=O)NC(C)c2nncn2C)no1 (configuration not stated),1.763
13,O=C(CCc1ccccc1)N1CC(n2cncn2)C1,125.3
14,CCN1CCN(C(=O)c2cc(C(=O)OC)nn2-c2ccccc2)CC1,-11.35
15,CN(C)c1ncc(CNC(=O)Nc2ccccc2F)n1C,-5.654
16,CCC1CN(c2nnc(C)c(C)c2C#N)CCO1 (configuration not stated),-3.23
17,COc1ncccc1C(=O)N1CCN(C(=O)Cc2ccccn2)CC1,10.82
18,O=C(Cc1noc2ccccc12)N1CCCC1c1noc(C2CC2)n1 (configuration not stated),8.423
19,Cc1ccc(OC2(C(=O)O)CCN(C(=O)c3cc(C)oc3C)CC2)cn1,-11.44
20,COc1ccsc1C(=O)Nc1cc(Cl)c(=O)n(C)c1,-0.9546
21,O=C1O[C@@H]2CN(c3cnccn3)C[C@@H]2N1CCCc1ccc(F)cc1,20.37
22,Cc1cc(C(=O)N2CCCC2c2nc(O)cc(C(C)C)n2)on1 (configuration not stated),118.7

row,SMILES,Percent Effect [%]
1,CNC(=O)CSc1nc2c(cnn2Cc2ccc(F)cc2)c(=O)[nH]1,-13.84
2,Cc1ccc(CN2CCCC3(CCN(Cc4ccoc4)CC3)C2)cc1.O=C(O)C(F)(F)F.O=C(O)C(F)(F)F,12.66
3,Cc1ccc(CN2CCN(CC3CC3)[C@@H]3CS(=O)(=O)C[C@@H]32)cc1C,-7.096
4,CN(C)c1ccccc1C(=O)N1CCCC(c2cccc(C(=O)O)c2)C1 (configuration not stated),94.85
5,CC1CCCN(c2ccccc2OCC(=O)NC2CC2)C1 (configuration not stated),-2.178
6,CCN(CC)C(=O)[C@@H]1C[C@@H](N)CN1c1nc(N2CCCC2)nc(C)c1C,-2.729
7,O=C(NC1CC(F)(F)C1)[C@]12COC[C@H]1CN(Cc1ccccc1)C2.O=C(O)C(F)(F)F,-29.2
8,CCN(CC)C1COc2c(cc(Br)c(C)c2Br)C1=O (configuration not stated),114.2
9,CC(C)c1cc(C(=O)N2CCCC(c3cc(=O)nc4n3CCC4)C2)no1 (configuration not stated),118.8
10,CCNc1ncc(C2CC(=O)Nc3c2cnn3Cc2ccncc2)cn1 (configuration not stated),0.3044
11,Cc1ccc2c(c1)CCC2NCc1c(C)nn(CCO)c1C.Cl (configuration not stated),9.193
12,CS(=O)(=O)NCCCN1CCCC1Cc1ccccc1 (configuration not stated),-4.416
13,c1ccc(Cc2noc(-c3ccc(NCC4CCCCO4)nc3)n2)cc1 (configuration not stated),127.1
14,O=C(O)C(F)(F)F.c1csc(CN2Cc3nccn3CC(Cn3cncn3)C2)n1 (configuration not stated),-6.751
15,CCN1C[C@H]2CCN(C(=O)c3cc[nH]n3)CC[C@H]2S1(=O)=O,7.026
16,O=C(Nc1ccccc1OCCc1ccccn1)N1CCOCC1,129.1
17,N#Cc1cccnc1N1CCCC(CO)(Cc2ccccc2F)C1 (configuration not stated),12.54
18,CCNC(=O)[C@@H]1C[C@H](N)CN1c1cc(C(F)(F)F)nc(N(C)C)n1,-10.07
19,CCC(NC(=O)c1cccc2[nH]ccc12)C(=O)N1CCOCC1 (configuration not stated),-2.082
20,CCN1CCN(c2ccc(NC(C)c3nc(C(C)C)no3)c(C)c2)CC1 (configuration not stated),117.8
21,CNS(=O)(=O)c1ccccc1N1CCN(C(C)C(=O)OC)CC1 (configuration not stated),-10.15
22,Cc1ccc(S(=O)(=O)NC2CC2)cc1C,3.676

row,SMILES,Percent Effect [%]
1,O=C(c1ccccn1)N1CC[C@H]2C(=O)N(c3ccsc3)CCO[C@H]2C1,-15.02
2,CS(=O)(=O)CCNC(=O)Nc1sc2ccccc2c1Cl,-6.956
3,NC(=O)c1cc(-c2cccc(C(=O)O)c2)cs1,7.533
4,CC(C)CNC(=O)c1nc2c(s1)CCN(C(=O)c1ccc(Cl)cc1)CC2,-4.208
5,N#Cc1cccnc1N1CCN(C(=O)CCC(=O)c2cccs2)CC1,2.306
6,COCC(=O)N1CCN(S(=O)(=O)c2ccccc2)[C@H]2CS(=O)(=O)C[C@H]21,117.3
7,CN(CC(=O)Nc1nncs1)CC1CCCN1c1cccnn1 (configuration not stated),-0.3075
8,CC(C)c1cc(C2CCCN2C(=O)CN2C(=O)OC(C)(C)C2=O)no1 (configuration not stated),116.9
9,O=C(Cn1c(=O)n(Cc2ccco2)c2ncccc21)NC1CCCCC1,-5.913
10,O=C(CC1CCCC1)NCCn1ccc(-c2ccncc2)n1,-13.95
11,CCN(Cc1ccc(-c2ccccn2)cc1)C1CCS(=O)(=O)C1 (configuration not stated),-8.377
12,Cc1ccc(CN(CCCO)Cc2nc3ccccc3[nH]2)s1,-7.789
13,COC(=O)CCNC(=O)c1nnn(-c2ccc(F)cc2)c1C1CC1,1.406
14,Cc1nc(NC2CCCC2)cc(C2CCN2C(=O)c2cnn(C)c2)n1 (configuration not stated),99.12
15,Cc1ccnc(NCCNC(=O)Cc2c(C)[nH]c3c(C)ccc(C)c23)c1,-11.21
16,O=C1N(c2ccccc2)C[C@H]2CN(C3CCC3)CCN12,-7.27
17,N#Cc1ccc(NC(=O)N2CCCCC2CN2CCCC2=O)cc1 (configuration not stated),-0.03317
18,CCn1nccc1C(=O)N1CCCCC1CCc1ccc(O)cc1 (configuration not stated),1.71
19,CN(c1ncccc1CNC(=O)c1cscn1)C1CCCCC1,-0.9499
20,Cc1[nH]c2c(C)ccc(C)c2c1CC(=O)NCc1csc(N(C)C)n1,-37.05
21,O=C(Cc1ccccn1)N1CCN(C(=O)c2cccc3[nH]ncc23)CC1,0.8571
22,Cc1cc(C)cc(Nc2nc(C)cc(=O)n2CC(=O)NC(C)C)c1,102.2

row,SMILES,Percent Effect [%]
1,CC(NCc1cccc(S(=O)(=O)N(C)C)c1)c1cccnc1 (configuration not stated),-5.764
2,COCC(=O)N1CCOC(c2ccc(N(C)C)cn2)C1 (configuration not stated),108.5
3,O=C(NCc1cnc2n1CCN(Cc1ccsc1)CC2)C1CCC1.O=C(O)C(F)(F)F,-9.045
4,COC(=O)[C@H](C)NC(=O)Cc1c(C)nc2c(c1C)c(=O)[nH]n2C,-6.613
5,Cc1nccc(C2CN(Cc3ccc(-c4ccccc4C(=O)O)o3)C2)n1,137.2
6,COCCC1(C(=O)O)CCCN(CCc2ccccc2)C1 (configuration not stated),-4.304
7,COc1ccc(CN(Cc2c[nH]cn2)CC2CCCO2)c(OC)c1.O=C(O)CC(O)(CC(=O)O)C(=O)O (configuration not stated),99.96
8,CN(Cc1ccccn1)C(C(=O)O)c1ccc2c(c1)OCO2 (configuration not stated),99.57
9,Cc1ccc(N2CCC(C(=O)O)(n3ccc(C(C)C)n3)CC2)nn1,-12.67
10,Cl.N#Cc1cnc2ccccc2c1N1CCN(CCC(=O)O)CC1,-4.307
11,CCn1nc(CC(C)C)cc1C(=O)N1CCOCC(O)C1 (configuration not stated),14.61
12,CS(=O)(=O)N1CC[C@]2(C[C@H](Oc3ccccn3)CO2)C1.O=C(O)C(F)(F)F,1.633
13,Cc1nc(C)n(CC2CN(S(C)(=O)=O)Cc3nccn3C2)n1 (configuration not stated),2.83
14,Cn1cc(C(=O)N2CCCC2c2ccc3c(c2)OCO3)ccc1=O (configuration not stated),2.509
15,O=C(C1CCC2(CCN(CC3CCOCC3)CC2)O1)N1CCCC1.O=C(O)C(F)(F)F (configuration not stated),-34.36
16,CCc1nc(CC(=O)N2CCn3c(nnc3C(F)(F)F)C2)cs1,-0.3988
17,COc1cccc([C@@H]2CN(C3CCCC3)C[C@H]2C(=O)O)c1,-6.459
18,NC(=O)C1CCN(CCc2ccc(NC(=O)C3CCC3)cc2)CC1,-0.7709
19,Cc1ccsc1C(=O)N1CCc2ncc(CN3CCCC3)n2CC1.O=C(O)C(F)(F)F,-31.81
